Data published in PubChem BioAssay AID1159580 (chemical genetic matrix, 2015).
About 2,000 (36%) of roughly 5,500 compounds were called active. About 18% were inconclusive and are not listed. Rule as the data show it: active = normalized growth mostly below about 0.91 (no sharp cut-off); inconclusive = no clear call, values can overlap the other calls; inactive = mostly above about 0.92. The list shows a part of the results.

Assay: chemical genetic growth profiling, strain panel (AID 1159580);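 also: tested at 20 µM; growth read once vehicle control cultures reached saturation at 30 °C; 1 = growth at the plate median or of vehicle wells; lower values mean less growth of the strain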
Conditions: growth OD

Measured: normalized growth

CC(=O)OC1CC(OC(C)=O)C2(C)C(CC(OC(C)=O)C3(C)C2CCC2(C)C(c4ccoc4)OC(=O)C4OC423)C1(C)C (stereo unspecified)
inactive: S. cerevisiae deletion strains, locus YAL013W, strain DEP1, stronger effect = lower value 0.995 | S. cerevisiae deletion strains, locus YBR021W, strain FUR4, stronger effect = lower value 0.986 | S. cerevisiae deletion strains, locus YBR229C, strain ROT2, stronger effect = lower value 0.984 | S. cerevisiae deletion strains, locus YCL029C, strain bik1, stronger effect = lower value 0.984 | S. cerevisiae deletion strains, locus YDL035C, strain GPR1, stronger effect = lower value 0.97 | S. cerevisiae deletion strains, locus YDL074C, strain BRE1, stronger effect = lower value 1.03 | S. cerevisiae deletion strains, locus YDL101C, strain DUN1, stronger effect = lower value 0.978 | S. cerevisiae deletion strains, locus YDL134C, strain PPH21, stronger effect = lower value 1 | S. cerevisiae deletion strains, locus YDL185W, strain tfp1, stronger effect = lower value 0.986 | S. cerevisiae deletion strains, locus YDL192W, strain arf1, stronger effect = lower value 0.99 | S. cerevisiae deletion strains, locus YDR101C, strain arx1, stronger effect = lower value 0.981 | S. cerevisiae deletion strains, locus YDR150W, strain NUM1, stronger effect = lower value 1 | S. cerevisiae deletion strains, locus YDR162C, strain NBP2, stronger effect = lower value 1.01 | S. cerevisiae deletion strains, locus YDR318W, strain mcm21, stronger effect = lower value 0.986 | S. cerevisiae deletion strains, locus YDR388W, stronger effect = lower value 0.988 | S. cerevisiae deletion strains, locus YDR502C, strain sam2, stronger effect = lower value 1 | S. cerevisiae deletion strains, locus YEL061C, strain CIN8, stronger effect = lower value 0.995 | S. cerevisiae deletion strains, locus YER110C, stronger effect = lower value 0.977 | S. cerevisiae deletion strains, locus YER155C, strain BEM2, stronger effect = lower value 0.976 | S. cerevisiae deletion strains, locus YER167W, strain BCK2, stronger effect = lower value 0.973 | S. cerevisiae deletion strains, locus YGL078C, strain dbp3, stronger effect = lower value 1 | S. cerevisiae deletion strains, locus YGL086W, strain mad1, stronger effect = lower value 0.99 | S. cerevisiae deletion strains, locus YGL248W, strain PDE1, stronger effect = lower value 1 | S. cerevisiae deletion strains, locus YGR078C, strain PAC10, stronger effect = lower value 1.04 | S. cerevisiae deletion strains, locus YGR135W, strain pre9, stronger effect = lower value 1.02 | S. cerevisiae deletion strains, locus YGR229C, strain SMI1, stronger effect = lower value 0.997 | S. cerevisiae deletion strains, locus YGR252W, strain gcn5, stronger effect = lower value 0.951 | S. cerevisiae deletion strains, locus YHR030C, strain SLT2, stronger effect = lower value 0.984 | S. cerevisiae deletion strains, locus YHR079C, strain IRE1 (second series), stronger effect = lower value 0.99 | S. cerevisiae deletion strains, locus YHR094C, strain hxt1, stronger effect = lower value 0.984 | S. cerevisiae deletion strains, locus YHR129C, strain ARP1, stronger effect = lower value 0.997 | S. cerevisiae deletion strains, locus YHR200W, strain rpn10, stronger effect = lower value 0.99 | S. cerevisiae deletion strains, locus YIL066C, strain RNR3, stronger effect = lower value 0.986 | S. cerevisiae deletion strains, locus YIL073C, strain SPO22, stronger effect = lower value 0.954 | S. cerevisiae deletion strains, locus YIL125W, strain kgd1, stronger effect = lower value 0.983 | S. cerevisiae deletion strains, locus YIR030C, strain dcg1, stronger effect = lower value 0.984 | S. cerevisiae deletion strains, locus YJL095W, strain BCK1, stronger effect = lower value 1.03 | S. cerevisiae deletion strains, locus YJL134W, strain LCB3, stronger effect = lower value 0.984 | S. cerevisiae deletion strains, locus YJL168C, strain set2, stronger effect = lower value 0.986 | S. cerevisiae deletion strains, locus YJL187C, strain SWE1 (second series), stronger effect = lower value 1.01 | S. cerevisiae deletion strains, locus YJR043C, strain POL32, stronger effect = lower value 0.98 | S. cerevisiae deletion strains, locus YJR075W, strain HOC1, stronger effect = lower value 1.01 | S. cerevisiae deletion strains, locus YKL009W, strain mrt4, stronger effect = lower value 0.971 | S. cerevisiae deletion strains, locus YKL068W, stronger effect = lower value 1 | S. cerevisiae deletion strains, locus YKL085W, strain MDH1 (second series), stronger effect = lower value 0.992 | S. cerevisiae deletion strains, locus YKL085W, strain MDH1, stronger effect = lower value 0.992 | S. cerevisiae deletion strains, locus YKL190W, strain CNB1, stronger effect = lower value 1 | S. cerevisiae deletion strains, locus YKR001C, strain vps1, stronger effect = lower value 1.01 | S. cerevisiae deletion strains, locus YLR039C, strain RIC1, stronger effect = lower value 0.929 | S. cerevisiae deletion strains, locus YLR058C, strain SHM2, stronger effect = lower value 0.984 | S. cerevisiae deletion strains, locus YLR102C, strain apc9, stronger effect = lower value 0.979 | S. cerevisiae deletion strains, locus YLR262C, strain YPT6, stronger effect = lower value 0.975 | S. cerevisiae deletion strains, locus YLR268W, strain sec22, stronger effect = lower value 1 | S. cerevisiae deletion strains, locus YLR330W, strain CHS5, stronger effect = lower value 0.989 | S. cerevisiae deletion strains, locus YLR342W, strain FKS1 (second series), stronger effect = lower value 0.941 | S. cerevisiae deletion strains, locus YLR371W, strain rom2, stronger effect = lower value 0.977 | S. cerevisiae deletion strains, locus YLR418C, strain cdc73, stronger effect = lower value 0.988 | S. cerevisiae deletion strains, locus YML016C, strain PPZ1, stronger effect = lower value 0.993 | S. cerevisiae deletion strains, locus YML032C, strain rad52, stronger effect = lower value 0.976 | S. cerevisiae deletion strains, locus YML124C, strain tub3, stronger effect = lower value 0.996 | S. cerevisiae deletion strains, locus YMR078C, strain ctf18, stronger effect = lower value 0.97 | S. cerevisiae deletion strains, locus YMR223W, strain ubp8, stronger effect = lower value 0.981 | S. cerevisiae deletion strains, locus YMR263W, strain SAP30, stronger effect = lower value 1.03 | S. cerevisiae deletion strains, locus YMR307W, strain GAS1, stronger effect = lower value 0.909 | S. cerevisiae deletion strains, locus YNL067W, strain RPL9B, stronger effect = lower value 1.03 | S. cerevisiae deletion strains, locus YNL128W, strain TEP1, stronger effect = lower value 0.995 | S. cerevisiae deletion strains, locus YNL153C, strain GIM3, stronger effect = lower value 1.04 | S. cerevisiae deletion strains, locus YNL233W, strain BNI4, stronger effect = lower value 0.999 | S. cerevisiae deletion strains, locus YNL250W, strain rad50, stronger effect = lower value 0.974 | S. cerevisiae deletion strains, locus YNL271C, strain bni1, stronger effect = lower value 0.988 | S. cerevisiae deletion strains, locus YNL298W, strain CLA4, stronger effect = lower value 0.985 | S. cerevisiae deletion strains, locus YNL307C, strain MCK1, stronger effect = lower value 0.965 | S. cerevisiae deletion strains, locus YNL322C, strain KRE1, stronger effect = lower value 0.986 | S. cerevisiae deletion strains, locus YNR052C, strain pop2, stronger effect = lower value 0.987 | S. cerevisiae deletion strains, locus YOL006C, strain TOP1, stronger effect = lower value 0.977 | S. cerevisiae deletion strains, locus YOL012C, strain htz1 1.14 | S. cerevisiae deletion strains, locus YOL147C, strain pex11, stronger effect = lower value 0.996 | S. cerevisiae deletion strains, locus YOR061W, strain CKA2, stronger effect = lower value 0.994 | S. cerevisiae deletion strains, locus YOR069W, strain VPS5, stronger effect = lower value 0.963 | S. cerevisiae deletion strains, locus YOR136W, strain idh2, stronger effect = lower value 0.981 | S. cerevisiae deletion strains, locus YOR144C, strain elg1, stronger effect = lower value 0.998 | S. cerevisiae deletion strains, locus YOR184W, strain ser1, stronger effect = lower value 0.959 | S. cerevisiae deletion strains, locus YOR316C, strain cot1, stronger effect = lower value 0.987 | S. cerevisiae deletion strains, locus YPL055C, strain LGE1, stronger effect = lower value 1.04 | S. cerevisiae deletion strains, locus YPL241C, strain CIN2, stronger effect = lower value 0.994 | S. cerevisiae deletion strains, locus YPR119W, strain clb2, stronger effect = lower value 0.992 | S. cerevisiae deletion strains, locus YPR141C, strain kar3, stronger effect = lower value 0.985 | S. cerevisiae deletion strains, locus YPR163C, strain tif3, stronger effect = lower value 0.992 | S. cerevisiae deletion strains, locus YPR167C, strain met16, stronger effect = lower value 0.992 | S. cerevisiae deletion strains, strain wtn01, stronger effect = lower value 0.996 | S. cerevisiae strains, strain wild type, stronger effect = lower value 0.983
